In all, about 300,000 compounds went through this assay and about 37,000 (12%) were called active. Many of the other results were omitted from the sample, so actives are more common in it than they were. Values without a mark were called inactive. Cut-off read from the data, not from the text of the source: active = max response mostly above about 13% (no sharp cut-off); inactive = mostly below about 14%.
test: Cycloheximide Counterscreen for Small Molecule Inhibitors of Shiga Toxin; details: cell reporter, cycloheximide protein synthesis inhibition counterscreen; stronger effect = higher value; note: read at 38.3 µM for the half of the compounds with a filed dose; 0% is about no effect

Structure (SMILES)	max response
CC(NC(=S)Nc1ccccc1)C1COc2ccccc2O1 (configuration not stated)	-3.29%
COc1ccc(Cl)cc1NC(=O)[C@@H]1CCCN1C(=O)c1cccs1	4.64%
COc1ccc(/C=N/Nc2cc(N3CCOCC3)nc(C)n2)c(OC)c1	-1.58%
COc1ccc2cc(S(=O)(=O)Nc3ccccn3)ccc2c1	-3.68%
C=CCNC(=S)/N=c1/ccccn1Cc1ccccc1	1.08%
CCC(=O)NC(=S)Nc1ccc(NC(=O)c2ccco2)c(Cl)c1	16.5%
OC(COCCC12CC3CC(CC(C3)C1)C2)CN1CCCCC1 (configuration not stated)	-4.31%
CC(C)OC(=O)c1ccc(COc2ccc3ccc(=O)oc3c2)o1	22.4%
CCc1ccc(NC(=O)CCNS(=O)(=O)c2cccs2)cc1	21.6% (active)
CCCn1c(C(O)c2cc(OC)ccc2OC)nc2ccccc21 (configuration not stated)	-2.36%
Cc1cc(Nc2ccccc2)n(C(=O)c2ccc(N)cc2)n1	24% (active)
COc1ccccc1CNC(=O)C1CCN(S(C)(=O)=O)CC1	-1.24%
Cc1nn(-c2ccccc2)c(NC(=O)c2cccs2)c(-c2ccc(Cl)cc2)c1=O	-4.56%
COc1ccc(F)cc1C(=O)C1CCCN(C(=O)CCc2ccccn2)C1 (configuration not stated)	7.94%
Cc1[nH]c(C)c(S(=O)(=O)N2CCN(c3cccc(C(F)(F)F)c3)CC2)c1C(=O)N1CCCCC1	0.664%
Cc1c(Cl)cccc1NC(=O)CCC(=O)N/N=C/c1ccco1	-1.66%
CN(c1cccc(NC(=O)Nc2ccc(Cl)cc2)c1)S(C)(=O)=O	36.6% (active)
CCCCCc1ccc(-c2cn(Cc3ccc4ccccc4c3)nn2)cc1	-2.64%
N#Cc1nc(COc2ccc(-c3ccccc3)cc2)oc1NCc1cccnc1	9.29%

Structure (SMILES)	max response
Cc1ccc(-c2noc(CCC(=O)Nc3ccccc3N3CCN(C)CC3)n2)cc1	3.85%
CS(=O)(=O)N1CCN(c2cccc(Cl)n2)CC1	-1.63%
COC(=O)CNC(=O)c1cc(-c2ccncc2)nc2ccccc12	7.25%
C=CCOC(=O)C(=C)C	-1.88%
Cc1ccc(CSc2nsc(C)c2C#N)cc1	22% (active)
COc1cccc(/C=N/Nc2ncc(C(F)(F)F)cc2Cl)c1O	12.5%
O=C(Nc1ccc(C(=O)NCc2ccccc2Cl)cc1)C1=CSCCO1	31.9% (active)
Cc1ccc(NC(=S)NCCc2ccc(Cl)cc2)c(C)c1	13.7% (active)
COc1cccc(C(=O)NC(=O)Nc2nc(C)cc(C(F)(F)F)n2)c1	-1.67%
Cc1cc(Br)ccc1NC(=O)c1cnc(N2CCN(c3ccccn3)CC2)c2ccccc12	-4.22%
O=C(c1ccco1)N1CCN(C(=O)C2c3ccccc3Oc3ccccc32)CC1	12.3% (active)
COc1ccc(C(=O)C2CN(C)CC2C(=O)c2ccc(OC)cc2)cc1 (configuration not stated)	19% (active)
Oc1c(Br)cccc1/C=N/Nc1c(F)c(F)c(F)c(F)c1F	6.05%
Cc1[nH]n(-c2ccccc2)c(=O)c1/C=N/NC(=O)c1ccoc1C	55% (active)
CN(C)CCN(C(=O)C1CCCCC1)c1nc2cc3c(cc2s1)OCO3	15.2%
CCOC(=O)CN(C)S(=O)(=O)c1ccc(-c2cc(C(=O)OC)sc2C(F)(F)F)cc1	4.79%
Fc1ccccc1OCCSc1nc2ccccc2o1	26.3% (active)
Cc1ccc(N(NC(=O)C(C)(C)O)C(=O)c2ccccc2)cc1C	-3.59%
COCC(C)n1c(C)cc(C(=O)COc2ccc(C)nc2[N+](=O)[O-])c1C (configuration not stated)	8.12%

Structure (SMILES)	max response
CC(C)C(=O)OCC(=O)Nc1ccc2c(c1)CCC2	2.17%
CCOC(=O)C1=C(C(=O)OCC)C(C(=O)OCC)N(S(=O)(=O)C(F)(F)F)c2ccccc21 (configuration not stated)	2.14%
O=C(COCc1cc(-c2ccc3c(c2)OCO3)on1)N1CCN(c2cccc(Cl)c2)CC1	-2.82%
CCOC(=O)c1c(C(C#N)C#N)cc(C)nc1C	1.41%
COc1cccc(-c2nc(CS(=O)(=O)CC(=O)NCCc3ccc(OC)c(OC)c3)c(C)o2)c1	16%
Cc1c(C=O)c2ccccc2n1CCOc1ccccc1	11.4%
CCOC(=O)C(=O)Nc1nc(-c2ccccc2)c(CC)s1	-3.08%
O=C(NNC(=S)NC1CCCCC1)c1ccccc1Cl	5.48%
O=C(NCc1cccs1)c1ccc(CS(=O)Cc2ccccc2Cl)o1 (configuration not stated)	-1.19%
CCc1ccc(-c2cc(C(=O)NN3CCN(C)CC3)c3ccccc3n2)cc1	21.6% (active)
O=C(COc1ccccc1[N+](=O)[O-])NC1CC1	1.49%
COc1cccc(CNC(=O)Cn2c(=O)oc3cc(S(=O)(=O)N4CCCCC4)ccc32)c1	9.69%
Cc1ccc(C(=O)N/C(=C/c2cccs2)C(=O)NCC2CCCO2)cc1 (configuration not stated)	-3.91%
CCN(CC)S(=O)(=O)c1ccc(Cl)c(C(=O)NC(C)C(c2cccs2)N2CCCC2)c1 (configuration not stated)	3.13%
COc1ccc(Cc2nnc(N/N=C/c3ccccc3O)[nH]c2=O)cc1OC	-1.41%
Nc1cc(N)nc(SCc2cccc(F)c2)n1	45.9% (active)
CCC(=O)Nc1ccc2nc(C)n(Cc3ccccc3Cl)c(=O)c2c1	-0.377%
COc1ccc(S(=O)(=O)n2nc(C)c(S(=O)(=O)N3CCOCC3)c2C)cc1	-1.99%
CCOC(=O)c1cc2cc3ccccc3cc2oc1=O	21.6% (active)
